High-throughput results deposited in PubChem BioAssay by several laboratories.
Rows were chosen to be rich in hits. Some 3.6% of all compounds tested hit in one or more screens of this group.
Anthrax LF inh2 = blocks Bacillus anthracis lethal factor protease | P15917 | multiplex microsphere protease cleavage assay, LF | inhibition, % at 10 µM | 0.12% of 360,000 active; note: plate controls were buffer without enzyme for full effect and enzyme alone for no effect
BoNT F protease = BoNT F light chain protease inhibition | 0.22% of 360,000 active | inhibition, % at 10 µM | AID 588497 | Multiplex microsphere protease cleavage assay, flow cytometry; in the data active = inhibition above about 35%, passing the limit was not always enough; inconclusive = no clear call, values can overlap the other calls; note: plate controls were buffer without enzyme for full effect and enzyme alone for no effect
MazF activator = activators of E. coli MazEF toxin-antitoxin RNase; FAM/BHQ RNA-DNA oligo cleavage fluorescence, 5 h; activation, % at 20 µM; P0AE70; 0.32% of 350,000 active; AID 504720; in the data active = activation above about 50%
Target sequence (P0AE70 whole entry, looked up): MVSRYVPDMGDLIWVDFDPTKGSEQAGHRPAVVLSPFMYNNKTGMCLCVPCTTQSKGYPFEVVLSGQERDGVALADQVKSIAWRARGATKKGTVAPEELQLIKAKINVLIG
Autofluor counter = compound fluorescence in toxin protease inhibitor counterscreen | compound autofluorescence counterscreen, microsphere flow cytometry; active compounds read high | fluorescence intensity (test concentration not listed) | 3.1% of 360,000 active; in the data active = fluorescence intensity above about 16000; inconclusive = no clear call, values can overlap the other calls
BoNT A protease = inhibitors of Botulinum neurotoxin A light chain protease; multiplex microsphere protease substrate cleavage, flow cytometry; AID 588499; 0.17% of 360,000 active; inhibition, % at 10 µM; note: plate controls were buffer without enzyme for full effect and enzyme alone for no effect
Starred values were filed as active, the others as inactive. Cut-off read from the data, not from the text of the source, unless noted: active = inhibition above about 30%; inconclusive = no clear call, values can overlap the other calls; inactive = below that.

CCOC(=O)N1CCC(NC(=O)C2CCN(S(=O)(=O)c3cnc[nH]3)CC2)CC1 was read as Anthrax LF inh2 -5, BoNT F protease -6, MazF activator 10, Autofluor counter 3492 and BoNT A protease 0.
Screening CSc1ccccc1C(=O)NC1CCCCCC1 returned Anthrax LF inh2 1, BoNT F protease 1, MazF activator -3, Autofluor counter 20204* and BoNT A protease 1.
CCOc1ccc(CCNC(=O)CCCN2C(=O)c3ccccc3C2=O)cc1OCC was read as Anthrax LF inh2 -1, BoNT F protease 2, MazF activator 8, Autofluor counter 21585* and BoNT A protease inconclusive.
Screening CCc1ccc2[nH]c(=O)c(C(c3nnnn3Cc3ccc(OC)cc3)N3CCOCC3)cc2c1 (stereo not given) returned Anthrax LF inh2 -3, BoNT F protease 2, MazF activator 1, Autofluor counter 16212* and BoNT A protease 0.
Screening O=C(O)c1cccc(N2C(=O)/C(=C/c3ccc(SCc4ccc(Cl)cc4)o3)SC2=S)c1 returned Anthrax LF inh2 6, BoNT F protease 1, MazF activator 574*, Autofluor counter 4497 and BoNT A protease 12.
For COc1ccccc1-c1cc(C(=O)NCc2ccc(F)cc2)no1 the results were Anthrax LF inh2 -1, BoNT F protease -2, MazF activator 2, Autofluor counter 16081 and BoNT A protease 2.
For COc1ccccc1C1C(C#N)=C(N)Oc2cc(C)n(CCCn3ccnc3)c(=O)c21 (stereo not given) the results were Anthrax LF inh2 -5, BoNT F protease 0, MazF activator -6, Autofluor counter 4121 and BoNT A protease -1.
Nc1ccn([C@@H]2O[C@H](C(=O)N[C@H]3c4ccccc4C[C@H]3O)[C@@H](O)[C@H]2O)c(=O)n1 was read as Anthrax LF inh2 -4, BoNT F protease -3, Autofluor counter 5829 and BoNT A protease 0.
Screening COc1ccc(CNC2CCCc3ccccc32)c(OC)c1 (stereo not given) returned Anthrax LF inh2 -11, BoNT F protease inconclusive, MazF activator -3, Autofluor counter 3691 and BoNT A protease inconclusive.
`C=CCn1c(SCC(=O)N2CCCC2)nc2scc(-c3cccs3)c2c1=O` gave Anthrax LF inh2 -1, BoNT F protease -5, MazF activator 3, Autofluor counter 21895* and BoNT A protease -5.
Screening CCCS(=O)(=O)NC(=O)C1(C)CCN(C(=O)c2snnc2C)C1 (stereo not given) returned Anthrax LF inh2 -1, BoNT F protease -2, Autofluor counter 3523 and BoNT A protease 0.
Screening CC1=C(C#N)C(NC(=O)C2CCCCC2)(C(F)(F)F)C(=O)N1 (stereo not given) returned Anthrax LF inh2 -4, BoNT F protease 3, MazF activator 1, Autofluor counter 22461* and BoNT A protease 0.
Screening CS(=O)(=O)N(CC(=O)Nc1ccccc1)Cc1ccc(Cl)cc1 returned Anthrax LF inh2 -4, BoNT F protease -2, MazF activator 5, Autofluor counter 11059 and BoNT A protease 0.
`Cc1ccc(Oc2cnc3ccccc3n2)cc1` gave Anthrax LF inh2 -4, BoNT F protease -2, MazF activator -7, Autofluor counter 20600* and BoNT A protease inconclusive.
For CC(C)CCNC(=O)c1ccc(CSCc2cccc(F)c2)o1 the results were Anthrax LF inh2 -4, BoNT F protease 4, MazF activator -20, Autofluor counter 17562* and BoNT A protease 5.
Cc1cccc(OCC(=O)N2CCc3ccccc3C2)c1C was read as Anthrax LF inh2 4, BoNT F protease 1, MazF activator 2, Autofluor counter 3885 and BoNT A protease 0.
`O=C(c1ccccc1)N1CCn2c(nc3ccccc32)C1` gave Anthrax LF inh2 1, BoNT F protease 4, MazF activator 8, Autofluor counter 19484* and BoNT A protease inconclusive.
`CCCC(=O)Nc1cc(-c2cn3cccnc3n2)ccc1OC` gave Anthrax LF inh2 0, BoNT F protease 7, MazF activator 3, Autofluor counter 18918* and BoNT A protease 5.
For Cc1cccc(C)c1-n1nnnc1C(c1ccccc1OC(F)(F)F)N1CCN(C/C=C/c2ccccc2)CC1 (stereo not given) the results were Anthrax LF inh2 -4, BoNT F protease -5, Autofluor counter 5395 and BoNT A protease 0.
Screening C=CC(C)(C)O[C@@H]1O[C@H](CO)[C@@H](O)[C@H](O)[C@H]1O returned Anthrax LF inh2 -9, BoNT F protease -3, MazF activator 8, Autofluor counter 3785 and BoNT A protease 0.
Screening C[C@@]12C(=O)N(Cc3ccc(Cl)cc3)CC(=O)N1[C@H]1c3ccccc3OC[C@@H]1[C@@H]2c1ccccc1 returned Anthrax LF inh2 4, BoNT F protease 0, MazF activator -8, Autofluor counter 4069 and BoNT A protease -1.
For COc1ccccc1C(=O)OCCCN=C1NS(=O)(=O)c2ccccc21 the results were Anthrax LF inh2 -3, BoNT F protease -1, MazF activator 6, Autofluor counter 4732 and BoNT A protease 1.
`CNC(=O)CSc1nnc(COc2ccc(Cl)cc2)n1CCOC` gave Anthrax LF inh2 1, BoNT F protease 4, MazF activator -10, Autofluor counter 22197* and BoNT A protease 2.
`CCOC(=O)Nc1sc2c(c1C(N)=O)CCC(C)C2` (stereo not given) gave Anthrax LF inh2 0, BoNT F protease -3, MazF activator 2, Autofluor counter 4113 and BoNT A protease -1.
Cn1c(=O)c2[nH]c(CCCCCCCCc3nc4ccccc4[nH]3)nc2n(C)c1=O was read as Anthrax LF inh2 -5, BoNT F protease -3, MazF activator 4, Autofluor counter 3472 and BoNT A protease 0.
`C[C@H](CO)N1C[C@H](C)[C@@H](CN(C)C(=O)c2cnccn2)Oc2cc(C#CCC3CCCC3)ccc2S1(=O)=O` gave Anthrax LF inh2 -2, BoNT F protease -3, MazF activator 5, Autofluor counter 3889 and BoNT A protease 0.
NC(=O)c1ccccc1NC(=O)NC1CCCCC1 was read as Anthrax LF inh2 -3, BoNT F protease -1, MazF activator -2, Autofluor counter 22128* and BoNT A protease inconclusive.
`CC(=O)N1CCN(c2ccccc2NC(=O)COc2ccc(Br)cc2)CC1` gave Anthrax LF inh2 -4, BoNT F protease -6, MazF activator -7, Autofluor counter 23694* and BoNT A protease -1.
`O=C1C(c2ccc(F)cc2)N(Cc2ccc3c(c2)OCO3)C(=O)CN1C1CCCC1` (stereo not given) gave Anthrax LF inh2 -1, BoNT F protease -14, MazF activator 2, Autofluor counter 25677* and BoNT A protease -10.
`CC(NC(=O)c1ccc(Br)o1)C1CC2CCC1C2` (stereo not given) gave Anthrax LF inh2 -3, BoNT F protease -5, MazF activator 5, Autofluor counter 4794 and BoNT A protease 1.
O=C(O)CN(c1ccccc1F)S(=O)(=O)c1ccccc1 was read as Anthrax LF inh2 0, BoNT F protease -6, MazF activator 5, Autofluor counter 21296* and BoNT A protease inconclusive.
For O=C(CCCc1nc(-c2ccccc2)no1)NCc1cccnc1 the results were Anthrax LF inh2 0, BoNT F protease -8, MazF activator 1, Autofluor counter 24495* and BoNT A protease inconclusive.
For O=C(CCCC(=O)OCC(=O)c1ccc(Cl)cc1Cl)Nc1cc(C(F)(F)F)ccc1Cl the results were Anthrax LF inh2 -1, BoNT F protease 4, MazF activator -2, Autofluor counter 2656 and BoNT A protease 1.
